Reference: the supplement of paper PMC9942566
± gives the standard deviation of the averaged measurements.

The compounds below were run on Serratia marcescens K904 PosmB-luxCDABE reporter (pMQ747) (assay: PosmB-lux reporter fold induction (RLU/OD600 relative to no-compound control), highest over Biolog concentrations; higher = stronger reporter activation). Settings: Biolog plate: PM13; well positions: C9-12; ΔrcsB mutant CMS5177; 4 h.
Description: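 Serratia marcescens K904 (wild type) or its isogenic ΔrcsB mutant, carrying the Rcs-dependent PosmB-luxCDABE reporter plasmid pMQ747, was grown in LB at OD600 0.1 in Biolog Phenotype MicroArray plates PM11-20 for 4 h at 30-32°C. Each compound is present at 3-4 proprietary concentrations (not stated); per the Fig. S1 legend the value given is the highest fold over those wells. Three independent trials.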

Row | Compound | PosmB-lux reporter fold induction
1 | [K+].[K+].[O]=[Cr](=[O])([O-])[O-] [Potassium chromate] | 1.87 ± 0.86

Same assay, conditions: Biolog plate: PM13; well positions: E5-8; ΔrcsB mutant CMS5177; 4 h

Row | Compound | PosmB-lux reporter fold induction
2 | CN[C@@H]1[C@@H](O)[C@@H](O[C@@H]2[C@@H](O)[C@H](O[C@H]3O[C@H]([C@@H](C)O)[C@@H](O)[C@H](O)[C@H]3N)[C@@H](N)C[C@H]2N)OC[C@]1(C)O [Geneticin (G418)] | 1.34 ± 0.41
